Compound activity (PubChem BioAssay)
HT1080 IDH1KD tx – HT-1080 IDH1 knockdown cell toxicity (counter line). Potency, µM (series often up to 46.1 µM), inactives show at the highest dose activity, negative = toxicity, hits mostly cytotoxic. 2% of 360,000 active. HT-1080 IDH1 knockdown viability, ATP luminescence, 48 h;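 also: potency is read from the fitted curve at half-maximal effect; 0% = DMSO wells and -100% = cell-free medium wells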
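After a 2 h attachment period, IDH1KD HT-1080 cells took pin-transferred compound for 48 h at 37 °C; ATP-based luminescence after 10 min room-temperature reagent incubation reported viability.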
ELG1 repair inh – ELG1-dependent DNA repair inhibition; 2.3% of 330,000 active; HEK293T ELG1-luciferase reporter, luminescence, 16 h; DNA damage induced by 5-fluorouridine; Potency, µM (highest dose often 46.1 µM), for inactives: at the highest dose activity change, negative = inhibition, hits mostly inhibitors; also: potency is read from the fitted curve at half-maximal effect; nearly all actives have a fitted effect of over 55% in size
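DMSO vehicle served as the neutral condition. Each well held 2,000 cells given 5-fluorouridine plus compound; after 16 hr at 37 °C/5% CO2, ONE-Glo was added and luciferase measured 30 min later.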
HT1080NT lethal – kills 2HG-producing HT-1080-NT fibrosarcoma cells; 1.6% of 360,000 active; Potency, µM (series often up to 46.1 µM), without a hit: at the top dose activity, negative = less viability, actives largely listed as cytotoxic; HT-1080-NT fibrosarcoma viability, CellTiter-Glo ATP luminescence, 48 h;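 also: NT is the 2HG producing partner of a matched IDH1 knockdown line; potency is read from the fitted curve at half-maximal effect; 0% = DMSO-treated cells and -100% = media-only wells without cells; nearly all actives have a fitted effect of over 55% in size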
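Fibrosarcoma NT cells, 750 per well in 5% FBS RPMI, were exposed to compound for 48 hours. Viability: CellTiter-Glo luminescence.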
DT40 TDP1 no CPT – qHTS for Inhibitors of human tyrosyl-DNA phosphodiesterase 1 (TDP1): qHTS in cells in absence of CPT. DT40 Tdp1-/- hTDP1 cells, no CPT, ATP luminescence, 48 h. Potency, µM (highest dose often 46.2 µM), for inactives: at the highest dose activity change, negative = growth inhibition, usual class: inhibitors. 15% of 420,000 active; also: potency is read from the fitted curve at half-maximal effect; nearly all actives have a fitted effect of over 55% in size
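Luminescent ATP content (CellTiter-Glo) served as the growth readout. Knockout chicken DT40 cells expressing human TDP1 were exposed to compounds without camptothecin for a minimum 48 hr at 37 °C.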
IL-1B inflam inh – blocks inflammasome-driven IL-1 beta release. THP-1 LPS/ATP IL-1B secretion, AlphaLISA, 16 h; stronger effect = lower value. activity change, % at 57.5 µM. 4.7% of 360,000 active. AID 743279; in the data active = activity change below about -50%; inconclusive = mostly about -30% to -49%
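Secreted IL-1B measured by AlphaLISA bead assay after 16 h compound exposure of THP-1 cells; compounds (final up to 57.5 uM) added 1 h before LPS (250 ng/mL) and ATP (1.25 mM) stimulation; lower signal means less secretion.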
DT40 TDP1 CPT – DT40-hTDP1 cell growth loss with CPT. chicken DT40 Tdp1-/-;hTDP1 cells + 20 nM CPT, ATP luminescence, 48 h. Potency, µM (doses to about 46.2 µM), for the others: top-dose activity change, negative = growth inhibition, most hits filed as inhibitors. 12% of 420,000 active; also: potency is read from the fitted curve at half-maximal effect; nearly all actives have a fitted effect of over 55% in size
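Cell growth measured by CellTiter-Glo luminescence after a minimum 48 h, 37 C compound exposure with 20 nM CPT in Tdp1-knockout DT40 cells stably expressing hTDP1, seeded 400/well; qHTS titration format.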
The depositor's hits bear a star; u = inconclusive; x = not tested or not shown; [ ] = remark or other dose. Shown are actives, neighbours in structure and some others; about 19% of the full set was active somewhere. Unless noted, calls follow the shape of the dose curve; as a rule, active = well fitted curve in the direction sought with a large enough effect; inconclusive = small, poorly fitted or top-dose-only effect, or another doubt; inactive = no such curve, though single readings can be large; an effect the other way counts as inactive or inconclusive. Unless noted, % is scaled to controls: 0 for no effect and ±100 for the full control effect.

SMILES | HT1080 IDH1KD tx | ELG1 repair inh | HT1080NT lethal | DT40 TDP1 no CPT | IL-1B inflam inh | DT40 TDP1 CPT
NC(=O)c1nc(C(=O)N2CCCCC2)c2ccccc2n1 | -1% | 18% | 27% | -3% | -8 | u
CCN(C[C@H]1N[C@@](C)(C(=O)OC)[C@H]2C(=O)N(Cc3ccccc3)C(=O)[C@@H]12)C(=O)c1ccc(C)cc1 | 12% | u | 11% | -4% | 10 | -4%
O=C1NCC(Nc2ccccc2Cl)C(=O)N1 (configuration not stated) | 11% | x | 6% | -14% | 8 | -1%
Cc1ccc(-c2cc(C(=O)Nc3sc4c(c3C(=O)NCc3ccco3)CCC4)[nH]n2)c(O)c1 | 12% | u | 17% | u | 1 | -13%
Cc1ccccc1/C=c1\s/c(=C\C(=O)C(C)(C)C)[nH]c1=O | u | u | u | 10µM* | 37 | 13µM*
Cn1cnc(S(=O)(=O)N2CCCCC2c2cc(C(=O)Nc3ccc(F)c(Cl)c3)no2)c1 (configuration not stated) | -19% | x | -12% | u | -7 | u
COc1ccc(Br)cc1CN1CCCC(C(=O)N2CCCCCC2)C1 (configuration not stated) | -24% | -15% | -24% | 23µM* | -57* | u
CCc1nnc(NC(=O)CSc2nccn2-c2cccc(C)c2C)s1 | u | 9.2µM* | -30% | 8.2µM* | 49 | 16µM*
CCCCOc1ccc(C(=O)Nc2ccncc2)cc1 | -15% | u | -18% | 2.6µM* | u | 5.2µM*
COc1cccc(-c2nn(-c3ccccc3)cc2CN(C)C(C)c2ccon2)c1 (configuration not stated) | -5% | u | -2% | u | 30 | u
CC1CCCN(C(=O)c2ccncc2)C1 (configuration not stated) | 20% | 5% | 19% | 13% | 8 | 2%
CCN1CCN(Cc2ccc(NC(=O)c3ccc(C)c(NC(=O)C(=O)c4c[nH]c5ccccc45)c3)cc2C(F)(F)F)CC1 | 15µM* | u | 16µM* | 2.6µM* | -106* | 2.6µM*
FC(F)(F)c1ccccc1-c1nccc(N2CCNCC2)n1 | x | x | x | 3% | x | -5%
O=c1ccc(-c2ccccc2)nn1Cc1ccccc1 | 12% | x | -1% | u | u | u
COc1cc(/C=C/C(=O)c2ccc(C)c([N+](=O)[O-])c2)cc(OC)c1O | u | -5% | u | 15µM* | u | 16µM*
Cc1cccc(NC(=S)NC2CC3CCCC(C2)N3Cc2cccs2)c1 (configuration not stated) | u | -9% | u | 23µM* | -78* | 23µM*
CCOc1ccc(N2C(=O)/C(=C\c3ccc(OC)c(O)c3)S(=O)(=O)C2c2cccc([N+](=O)[O-])c2)cc1 (configuration not stated) | -1% | -7% | 1% | u | -1 | -28%
CCN1CCCC1CNC(=O)c1cnn(-c2nccc(-c3cc4ccccc4o3)n2)c1C (configuration not stated) | x | x | x | u | x | -8%[9.04 µM]
C[C@H](CO)N1C[C@H](C)[C@@H](CN(C)C(=O)Nc2ccccc2)Oc2cc(Br)ccc2S1(=O)=O | -9% | x | -9% | u | 0 | -28%
Cc1ccc(CNC(=O)CSc2nc3ccccc3c(=O)n2CCCO)cc1 | -5%[9.24 µM] | -6% | -3% | -24% | -3 | -19%
CCOc1ccc(N(CC(=O)N2CCN(C(=O)CN(c3ccc(OCC)cc3)S(C)(=O)=O)CC2)S(C)(=O)=O)cc1 | 7% | -5% | -11% | 1% | -3 | -20%
Cc1c(CNCCCc2ccccc2)c(C(=O)O)c(C)n1Cc1ccc(Cl)cc1 | x | x | x | 21µM* | x | u
Cc1ccc2c(c1)c(=O)c(S(=O)(=O)c1ccc(C)c(C)c1)cn2CC(=O)Nc1ccccc1 | x | x | x | -19% | x | -1%
COc1ccc(/C=N/NC(=O)c2cccs2)c2ccccc12 | u | x | -27% | 8.2µM* | -9 | u
COc1ccc(N(Cc2cc3cccc(C)c3[nH]c2=O)S(C)(=O)=O)cc1 | -2% | u | 12%[9.24 µM] | u | 7 | u
SMILES | HT1080 IDH1KD tx | ELG1 repair inh | HT1080NT lethal | DT40 TDP1 no CPT | IL-1B inflam inh | DT40 TDP1 CPT
Cc1ccccc1C(=O)Nc1cccc(NC(=O)c2ccc(-c3ccc(Br)cc3)o2)c1 | -15% | 9.2µM* | -19% | 8.2µM* | 21 | 23µM*
Cc1cnc(-c2nc3ccccc3n2C(C(=O)NC(C)(C)C)c2ccncc2)cn1 (configuration not stated) | -16% | x | -20% | -16% | 1 | -13%
Cc1cccc(NC(=O)c2sc3nc4c(cc3c2N)CN(Cc2ccccc2)CC4)c1 | x | x | x | 18µM* | x | 15µM*
COC(=O)c1ccc(CCc2cc(O)ccc2O)cc1 | u | x | 26µM* | 5.2µM* | u | 2.9µM*
CSc1ccc(OC2CCCCC2NS(=O)(=O)c2ccc(Cl)cc2)cc1 (configuration not stated) | u | -14% | u | u | -11 | 26µM*
Cc1ccc(S(=O)(=O)NC(=O)C2(C)CCN2C(=O)C2(c3ccc(Cl)cc3)CC2)cc1 (configuration not stated) | -1% | x | 1% | -8% | 12 | -7%
CCCn1c(N)c(N(CCOC)C(=O)c2cccc(S(=O)(=O)N3CCCc4ccccc43)c2)c(=O)[nH]c1=O | 14% | 26% | 12% | u | 6 | u
O=C(CN1CCN(S(=O)(=O)N2CCOCC2)CC1)Nc1ccc(Cl)c(Cl)c1 | -11% | u | -28% | 16µM* | -10 | u
Cc1ccc(C)c(Cn2nnc3c(=O)[nH]c(C4CCN(S(=O)(=O)c5ccc(S(=O)(=O)NC6CC6)cc5)CC4)nc32)c1 | u | 16µM* | u | 18µM* | -54* | u
O=C(CSc1cn(CCNC(=O)c2ccccc2)c2ccccc12)NCc1ccco1 | -3% | u | -16% | u | -18 | 26µM*
COc1ccc(CNC(=O)COC(=O)[C@H](Cc2c[nH]c3ccccc23)NC(=O)c2cccs2)cc1 | 14% | 13% | 18% | u | -93* | u
O=C(Cn1c(-c2cccs2)cc2cc(F)ccc21)NCCCN1CCN(c2ccccc2F)CC1 | x | x | x | 21µM* | x | 21µM*
CC(=O)c1ccc(OC2(C)CCN(Cc3csc4ccccc34)C2)cc1 (configuration not stated) | -15% | x | -17% | u | -1 | u
CC(C)c1ccc(C(=O)N2CCCC(c3cc(C(=O)Nc4ccc5c(c4)OCO5)no3)C2)cc1 (configuration not stated) | -11% | x | -19% | 21µM* | -5 | u
